PubChem BioAssay (EPA / NIEHS)
Records with an inconclusive call do not appear. Active and inactive are the calls of the source. How the source made its calls: active means hit-call score of the fitted dose curve at least 0.9, where 1 is the maximum; inconclusive means response in the unintended direction; inactive means score below 0.9.

Biological target: Voltage-gated inwardly rectifying potassium channel KCNH2 (Homo sapiens) (UniProt Q12809)
Test: NVS_IC_hKhERGCh: NovaScreen (NVS) Ion Channel Assay for human Potassium Channel ERG (KhERGCh) (AID 2283333)
Experimental: NVS_IC_hKhERGCh is a biochemical, single-readout assay that uses extracted gene-proteins from CHO in a cell-free assay. Measurements were taken 0.75 hour after chemical dosing in a 48-well plate.NVS_IC_hKhERGCh is one of one assay component(s) measured or calculated from the NVS_IC_hKhERGCh assay. It is designed to make measurements of radioligand binding, a form of binding reporter, as detected with scintillation counting signals by Filter-based radiodetection technology.Data from the assay component NVS_IC_hKhERGCh was analyzed into 1 assay endpoint. This assay endpoint, NVS_IC_hKhERGCh, was analyzed in the positive analysis fitting direction relative to DMSO as the negative control and baseline of activity. Using a type of binding reporter, loss-of-signal activity can be used to understand changes in the binding as they relate to the gene KCNH2. Furthermore, this assay endpoint can be referred to as a primary readout, because the performed assay has only produced 1 assay endpoint. To generalize the intended target to other relatable targets, this assay endpoint is annotated to the ion channel intended target family, where the subfamily is potassium channel.
Binding assays used specific radioligands (tritiated, iodinated) with non-radioactive competitive displacement ligands in agonist or antagonist protocols (as indicated) and various reference compounds and inhibitors to titrate specific binding to receptors and transporters. Most enzyme assays (CYPs, kinases, phosphatases, proteases, HDACs) used recombinant protein and specific substrates (fluorescence mostly, some colorimetric and radioactive) and inhibitors, followed by a biochemical separation of substrate and product. All assays for the biochemical HTS were initially run in duplicate at a single concentration (10 uM for CYP450 assays and 25 uM for all others). […] Each assay was run with positive and negative controls, and concurrent controls on every plate. The follow-up (secondary) screen tested active chemical-pairs in concentration series, as well as a few additional assays not tested in the primary screen, some selected negative inactives, and several cases re-run in the concentration series for confirmatory purposes.

Chain of Voltage-gated inwardly rectifying potassium channel KCNH2 (Homo sapiens) (Q12809 whole entry, looked up): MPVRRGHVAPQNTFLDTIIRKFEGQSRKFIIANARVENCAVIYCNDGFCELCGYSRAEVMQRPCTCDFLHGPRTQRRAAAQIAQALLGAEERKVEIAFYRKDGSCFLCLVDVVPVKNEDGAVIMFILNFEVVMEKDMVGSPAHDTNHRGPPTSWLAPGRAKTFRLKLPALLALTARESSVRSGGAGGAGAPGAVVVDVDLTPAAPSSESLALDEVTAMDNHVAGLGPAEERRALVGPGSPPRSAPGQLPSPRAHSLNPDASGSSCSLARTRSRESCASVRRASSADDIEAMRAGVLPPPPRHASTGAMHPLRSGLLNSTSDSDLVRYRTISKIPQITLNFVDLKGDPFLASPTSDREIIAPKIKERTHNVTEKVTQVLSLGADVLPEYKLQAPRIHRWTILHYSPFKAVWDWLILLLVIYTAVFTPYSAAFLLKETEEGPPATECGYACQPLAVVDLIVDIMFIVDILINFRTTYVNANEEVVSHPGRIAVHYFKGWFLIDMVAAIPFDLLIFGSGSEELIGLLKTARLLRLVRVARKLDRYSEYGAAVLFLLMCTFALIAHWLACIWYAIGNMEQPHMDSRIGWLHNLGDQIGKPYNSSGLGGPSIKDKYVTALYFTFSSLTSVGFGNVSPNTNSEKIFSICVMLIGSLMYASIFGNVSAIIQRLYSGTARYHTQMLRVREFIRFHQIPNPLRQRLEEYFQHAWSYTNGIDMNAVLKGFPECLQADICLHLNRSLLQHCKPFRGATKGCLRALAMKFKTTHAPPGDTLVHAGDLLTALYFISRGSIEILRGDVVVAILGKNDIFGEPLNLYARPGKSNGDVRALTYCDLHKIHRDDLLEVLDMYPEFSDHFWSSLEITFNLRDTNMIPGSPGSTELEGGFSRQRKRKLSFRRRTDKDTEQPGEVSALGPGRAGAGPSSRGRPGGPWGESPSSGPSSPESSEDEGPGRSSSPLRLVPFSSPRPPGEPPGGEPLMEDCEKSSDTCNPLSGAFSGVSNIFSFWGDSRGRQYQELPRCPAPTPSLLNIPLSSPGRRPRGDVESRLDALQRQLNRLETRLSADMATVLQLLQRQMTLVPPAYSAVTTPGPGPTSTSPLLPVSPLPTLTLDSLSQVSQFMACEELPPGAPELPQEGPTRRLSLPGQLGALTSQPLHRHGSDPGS

SMILES	AC50	outcome
CCCCCCCCCCCC[N+](C)(C)C	10.2 µM (active)	
CN(C)C(=O)C1(N2CCCCC2)CCN(CC[C@@]2(c3ccc(Cl)c(Cl)c3)CN(C(=O)c3ccccc3)CCO2)CC1	8.74 µM (active)	
COc1cc(C(=O)NC2CCN(C)CC2)ccc1Nc1ncc2c(n1)N(C1CCCC1)CC(F)(F)C(=O)N2C	5.1 µM (active)	
CCOC(=O)O[C@H](C)OC(=O)c1ccc2c(c1)cc(C(=O)NC1CCN(C(C)C)CC1)n2Cc1cc(-c2ccc(Cl)s2)on1	0.925 µM (active)	
Cc1cc(F)ccc1-c1cc(N2CC[C@@H](O)[C@H]2CO)ncc1N(C)C(=O)C(C)(C)c1cc(C(F)(F)F)cc(C(F)(F)F)c1	7.95 µM (active)	
CN(C)c1ccc(C(=C2C=CC(=[N+](C)C)C=C2)c2ccc(N(C)C)cc2)cc1	5.33 µM (active)	
CCCCCCCCN(C)CCCCCCCC		inactive
NCc1cccc(C2CCN(C(=O)c3ccc(C#Cc4ccccc4F)o3)CC2)c1	6.03 µM (active)	
CCN(CC)C(=O)c1cc(S(=O)(=O)Cc2ccccc2)c(N2CCC(c3ccccc3)CC2)cc1N(CC)CCN(C)C	6.17 µM (active)	
COc1ccc2cc(S(=O)(=O)N[C@H](CC(=O)N[C@H](Cc3ccc(CN4[C@H](C)CCC[C@@H]4C)cc3)C(=O)N(C)C(C)C)c3ccc4c(c3)OCO4)ccc2c1	1.21 µM (active)	
